Assay results: PubChem BioAssay (NCI)
Compounds without any hit were thinned out: in the full panel of roughly 83,000, 20% have a hit.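 Treatment: one concentration, 48 hours, 96-well format. Scoring: percent growth, with anything below 10 considered active.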 Values without a mark were called inactive. Activity calls are given as the source filed them.

System: MDA-MB-468 breast
Assay: NCI-60 one-dose screen, 48 h (100 = growth as untreated, 0 = no growth, -100 = all killed)
Details: 10 µM unless noted

SMILES | growth
C=CCc1cc(Nc2c3ccc(Cl)cc3nc3ccc(OC)cc23)cc(CN(CC)CC)c1O | -19.1% (active)
CCOC(=O)C1C(=O)C=C(c2ccccc2)CC1c1sc(N(C)Cc2ccccc2)nc1Cl (stereo unspecified) | 80.9%
Nc1c(Cl)cc(/C=C2\C=Cc3ccccc32)cc1Cl | 97.9%
CCCN1CCN(c2ccc3nc(-c4ccc5nc(-c6cc(OC)ccc6OC)[nH]c5c4)[nH]c3c2)CC1 | 114%
COc1cc(OC)c(C(=O)/C=C/c2cccc(OC(C)=O)c2)cc1CC=C(C)C | 58.3%
COc1cc(/C=C/c2nnc(-c3cc(-c4ccccc4)n[nH]3)o2)cc(OC)c1OC | 101%
